# In PubChem BioAssay:
# Activity calls are given as the source filed them. Unless noted, no rule for the calls is given here.
# Columns and labels:
# [1] = test system: XIP peptide (Xip251-270) binding; assay: XIP fragment 251-270 binding compounds – biochemical, small-molecule microarray, fluorescence 635/667 nm, 0.1 µg/mL protein, primary screen (AID 1182); details: fluorescent protein binding, 635 nm, higher = more signal, called active from +8 up or from −8 down
# [2] = test system: XIP peptide (Xip251-270); assay: compounds binding XIP fragment 251-270 – biochemical, small-molecule microarray, fluorescence 635/667 nm, 0.5 µg/mL protein, primary screen (AID 1183); details: fluorescence 635 nm, higher = more signal
# [3] = blood-stage malaria parasite viability loss – strain 3D7, DAPI fluorescence, 100 nL, primary screen (AID 1184);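 also: parasites grown inside human red blood cells in medium with human serum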; details: P. falciparum 3D7 growth, 3 d, higher = more signal
# [4] = molecular target: Homeobox protein Hox-A13 (Mus musculus) (UniProt Q62424); assay: disruptors of Hoxa13 oligonucleotide interaction – biochemical, fluorescence polarization, labeled oligonucleotide, primary screen (AID 1185); details: Hoxa13:DNA binding, 15 min, higher = more signal, called active from +8 up or from −8 down
# Chain of Homeobox protein Hox-A13 (Mus musculus) (Q62424 whole entry, looked up): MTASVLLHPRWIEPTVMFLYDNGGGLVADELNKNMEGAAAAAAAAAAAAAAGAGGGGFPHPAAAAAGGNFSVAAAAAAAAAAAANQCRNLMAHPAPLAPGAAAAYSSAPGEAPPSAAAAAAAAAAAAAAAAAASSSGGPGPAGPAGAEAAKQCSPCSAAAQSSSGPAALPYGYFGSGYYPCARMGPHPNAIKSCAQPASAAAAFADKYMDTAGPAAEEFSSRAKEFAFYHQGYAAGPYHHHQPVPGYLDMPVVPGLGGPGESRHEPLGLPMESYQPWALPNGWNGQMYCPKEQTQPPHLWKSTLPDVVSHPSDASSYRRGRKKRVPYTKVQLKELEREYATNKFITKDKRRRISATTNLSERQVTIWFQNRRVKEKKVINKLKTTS
# [5] = blockers of DNA damage checkpoint Chk1 activation – imaging, HeLa, hydroxyurea, phospho-Chk1 antibody, percent positive cells, primary screen (AID 1186); details: hydroxyurea-induced phospho-Chk1 immunofluorescence imaging, higher = more signal
# [6] = blockers of DNA damage checkpoint Chk1 activation – imaging, HeLa, hydroxyurea, phospho-Chk1 nuclear intensity, primary screen (AID 1187); details: hydroxyurea-induced phospho-Chk1 immunofluorescence imaging, higher = more signal
SMILES,composite z-score [1],composite z-score [2],z-score [3],z-score [4],z-score [5],z-score [6]
C[C@]1(C(=O)NC2CC2)c2ccccc2C(=O)N(Cc2cc(C(F)(F)F)cc(C(F)(F)F)c2)[C@H]1c1ccc(CO)cc1,1.56 (inactive),0.849,-0.895,-3.26 (inactive),-0.66 (inactive),-0.479 (inactive)
N#Cc1ccc(NN2C(C(O)c3c(F)cccc3Cl)C=CC3C(=O)N(c4ccccc4)C(=O)C32)cc1 (centres undefined),0.817 (inactive),0.748,-0.677,0.238 (inactive),0.0345 (inactive),0.0457 (inactive)
[N-]=[N+]=NCc1ccccc1C[C@]1(C(=O)O)N=C(c2ccc(OCCCO)cc2)O[C@H]1c1ccccc1N=[N+]=[N-],0.525 (inactive),0.771,-1.57,-3.84 (inactive),-0.1 (inactive),0.16 (inactive)
COCCCN1C(=O)[C@@]2(c3ccc([N+](=O)[O-])cc3)CC(=O)N(C3CCCCC3)[C@@H]2c2ccc(CO)cc21,0.0996 (inactive),0.154,-0.599,-0.329 (inactive),0.0889 (inactive),0.133 (inactive)
O=C1c2ccccc2[C@](Cc2ccccc2I)(C(=O)NC2CC2)[C@H](c2ccc(CO)cc2)N1Cc1ccccc1,0.534 (inactive),0.63,-0.35,-5.1 (inactive),0.0675 (inactive),-0.345 (inactive)
CCCCCC1=C2CNC(CCC)(C(=O)OC)C=C2C(C)C1=O (centres undefined),0.455 (inactive),-0.0874,-0.175,-6.92 (inactive),0.138 (inactive),0.466 (inactive)
CN(C)CCCCCCNC(=O)[C@@H]1C[C@@H]2C(=O)N[C@@H](CCCCN)C(=O)N2[C@@H]1c1cccc(OCCO)c1,3.64 (inactive),0.944,0.0037,-1.47 (inactive),-1.14 (inactive),-0.785 (inactive)
CCOC(=O)C[C@H]1[C@H](OC(=O)Cc2ccc3c(c2)OCO3)[C@@H](NC(=O)c2ccc3ccccc3c2)c2cc(OCCCO)ccc2N1C(=O)c1ccccc1,0.0654 (inactive),0.263,0.168,-2.57 (inactive),-0.251 (inactive),-0.629 (inactive)
COC(=O)[C@@]1(Cc2ccccc2)[C@H]2c3cc(C(=O)N4CCCC4)n(Cc4cccc5ccccc45)c3C[C@H]2CN1C(=O)c1ccccc1,0.112 (inactive),-0.569,-1.35,-3.06 (inactive),1.05 (inactive),0.243 (inactive)
CCCC=C(CCC)[C@@H](NC(=O)Oc1ccc(F)cc1)c1ccc(C(=O)OC)cc1,0.814 (inactive),0.302,-0.476,-0.734 (inactive),0.239 (inactive),0.34 (inactive)
Cc1ccc(C(C)CC(O)C2C=CC3C(=O)N(c4ccccc4)C(=O)C3N2Nc2ccc([N+](=O)[O-])cc2)o1 (centres undefined),0.099 (inactive),0.839,-1.1,-3.75 (inactive),0.161 (inactive),0.568 (inactive)
C=CCN1C(=O)[C@@]2(O[C@@H](CCO)[C@H]([Si](C)(C)c3ccc(OC)cc3)[C@H]2C)c2cc(NC(=O)c3ccc(OC)cc3)ccc21,0.574 (inactive),0.208,-2.77,-4.58 (inactive),-0.176 (inactive),0.416 (inactive)
C[C@@]1([C@@H](NC(=O)c2ccccc2)c2ccc(-c3ccccc3)cc2)C[C@H]1C1CCCCC1,0.192 (inactive),-1.44,-0.206,-0.0623 (inactive),0.664 (inactive),-0.296 (inactive)
COc1cc2c(cc1O)C(C1CC1)N(Cc1cc3c(cc1Br)OCO3)CC2 (centres undefined),0.411 (inactive),0.479,-2.44,-5.54 (inactive),-0.174 (inactive),0.285 (inactive)
COCCOC(=O)N1C(=O)[C@@]2(c3cc(C#Cc4ccc(OC)cc4)ccc31)[C@H](C(N)=O)[C@H]1C(=O)O[C@H](c3ccccc3)[C@H](c3ccccc3)N1[C@@H]2c1ccccc1OCCO,1.85 (inactive),0.888,-2.04,-1.77 (inactive),-0.111 (inactive),-0.559 (inactive)
C=CC[C@]1(C(=O)NCCCOC)N=C(c2ccc(OCCCO)cc2)O[C@H]1c1ccccc1N=[N+]=[N-],0.403 (inactive),0.707,-1.99,-3.07 (inactive),-0.432 (inactive),0.0181 (inactive)
O=C1C[C@]2(c3ccc([N+](=O)[O-])cc3)C(=O)N(CCN3CCOCC3)c3cc(CO)ccc3[C@H]2N1C1CCCCC1,1.2 (inactive),0.314,0.476,-2.02 (inactive),-0.533 (inactive),-0.355 (inactive)

SMILES,composite z-score [1],composite z-score [2],z-score [3],z-score [4],z-score [5],z-score [6]
Cc1ccc(S[C@]2(C(=O)NCCN3CCOCC3)CC(=O)N(Cc3ccccc3Cl)[C@@H]2c2ccc(CO)cc2)cc1,-0.255 (inactive),0.686,-1.47,-4.04 (inactive),-0.114 (inactive),-0.121 (inactive)
CC(=O)N1Cc2ccccc2C[C@@]2(COC(c3ccc(OCCCO)cc3)=N2)C1=O,1.44 (inactive),0.81,-2.28,-3.13 (inactive),-1.01 (inactive),-1.12 (inactive)
[N-]=[N+]=Nc1ccccc1C[C@@]1(C(=O)NCCN2CCOCC2)N=C(c2ccc(OCCCO)cc2)O[C@@H]1c1ccccc1,0.58 (inactive),0.827,-2.33,-4.23 (inactive),-0.785 (inactive),-1.11 (inactive)
C=CC[C@]12N=C(c3ccc(OCCCO)cc3)O[C@H]1c1ccccc1N(Cc1ccccc1)C2=O,0.0479 (inactive),0.586,-2.17,0.196 (inactive),-0.241 (inactive),-0.197 (inactive)
CCCC[C@@H]1C[C@H]1[C@@H](NC(=O)c1ccco1)c1ccc(C(=O)OC)cc1,-0.687 (inactive),-0.16,-0.941,0.198 (inactive),0.29 (inactive),0.0944 (inactive)
C=CCNC(=O)[C@H]1[C@@H]2C(=O)O[C@@H](c3ccccc3)[C@@H](c3ccccc3)N2[C@@H](c2ccc(O)cc2)[C@]12C(=O)N(C(=O)OCCOC)c1ccc(C#CCNC(N)=O)cc12,0.17 (inactive),0.53,2.38,-3.07 (inactive),-0.237 (inactive),-0.625 (inactive)
C=CCOC(=O)[C@H]1[C@@H]2C(=O)O[C@@H](c3ccccc3)[C@@H](c3ccccc3)N2[C@@H](c2ccc(OCCOC(=O)[C@H]3C[C@H]4C(=O)N[C@@H](CC(C)C)C(=O)N4[C@H]3c3ccc(O)cc3)cc2)[C@]12C(=O)Nc1ccc(I)cc12,0.626 (inactive),0.75,-0.061,6.65 (inactive),0.293 (inactive),0.198 (inactive)
CN1C(=O)C2C=CC(C(O)c3cccs3)N(Nc3ccccc3)C2C1=O (centres undefined),0.193 (inactive),0.356,0.376,-1.14 (inactive),0.482 (inactive),0.35 (inactive)
O=C1O[C@H](c2ccccc2)[C@H](c2ccccc2)N2[C@H]1[C@@H](C(=O)O)[C@]1(C(=O)Nc3ccc(C#CCCO)cc31)[C@H]2c1ccc(O)cc1,0.207 (inactive),0.901,-0.136,-5.42 (inactive),0.11 (inactive),-0.002 (inactive)
C#CCN(Cc1ccccc1Br)C(/C=C/c1ccccc1)CO (centres undefined),1.09 (inactive),-0.318,-1.02,-6.39 (inactive),-0.348 (inactive),-0.323 (inactive)
C=C[C@H](COC(C)=O)N(C(=O)OC(C)(C)C)S(=O)(=O)c1ccc(Br)cc1,0.252 (inactive),-0.263,1.18,-2.87 (inactive),-0.255 (inactive),0.0038 (inactive)
COc1ccc(C(=O)Nc2ccc(CN3C(=O)[C@@]4(O[C@@H](CC(=O)N5CCC[C@H]5CO)[C@H]([Si](C)(C)c5ccc(OC)cc5)[C@H]4C)c4ccccc43)cc2)cc1,0.135 (inactive),0.703,-0.183,-3.33 (inactive),-0.0567 (inactive),0.829 (inactive)
CN1C(=O)C2C=CC(C(O)c3cc(C(F)(F)F)cc(C(F)(F)F)c3)N(N3CCCCC3)C2C1=O (centres undefined),0.11 (inactive),0.289,-0.0782,-4.54 (inactive),-1.22 (inactive),-1.63 (inactive)
C=CCOC(=O)[C@H]1[C@@H]2C(=O)O[C@@H](c3ccccc3)[C@@H](c3ccccc3)N2[C@@H](c2ccc(OCCOC(=O)[C@@H]3C[C@@H]4C(=O)N[C@@H](CCCCN(C)C)C(=O)N4[C@@H]3c3ccc(O)cc3)cc2)[C@]12C(=O)Nc1ccc(I)cc12,1.74 (inactive),0.805,-0.174,6.34 (inactive),0.936 (inactive),0.679 (inactive)
CCOC(=O)C[C@H]1[C@H](OC(=O)c2ccc(C(=O)c3ccccc3)cc2)[C@@H](NC(=O)c2ccc(-c3ccccc3)cc2)c2cc(OCCCO)ccc2N1C(=O)c1ccccc1,0.233 (inactive),0.549,-0.786,-1.36 (inactive),0.428 (inactive),0.303 (inactive)
C=CCOC(=O)[C@H]1[C@@H]2C(=O)O[C@@H](c3ccccc3)[C@@H](c3ccccc3)N2[C@@H](c2ccc(OCCOC(=O)[C@H]3C[C@H]4C(=O)N5CCC[C@H]5C(=O)N4[C@H]3c3ccc(O)cc3)cc2)[C@]12C(=O)Nc1ccccc12,0.0734 (inactive),0.803,-1.62,1.42 (inactive),-0.398 (inactive),0.207 (inactive)
O=C(NCc1ccccc1)[C@@H]1c2ccccc2C(=O)N(CC23CC4CC(CC(C4)C2)C3)[C@H]1c1ccc(CO)cc1,0.149 (inactive),0.794,-1.76,-3.43 (inactive),-0.221 (inactive),-0.338 (inactive)
